From PubChem BioAssay (NCATS) come the findings set out here.

Test [1] addresses D(1A) dopamine receptor (Homo sapiens) (UniProt P21728). The experiment in a line: HTS Assay for Allosteric Agonists of the Human D1 Dopamine Receptor: Primary Screen for Agonists (AID 488981). Further: potency means the concentration at half of the fitted maximal effect. The method, boiled down: (§1)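 Tetracycline-induced HEK293 Trex D1 cells with forced coupling to calcium, loaded with no-wash calcium dye; kinetic fluorescence read 180 s after compound addition for agonism, then a further 180 s after an EC20 dopamine challenge for potentiation.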

Test [2] has the same target. The experiment in a line: HTS Assay for Allosteric Agonists of the Human D1 Dopamine Receptor: Primary Screen for Potentiators (AID 488982). Further: 0% is about no effect. The method, boiled down:
as §1

Test [3] has the same target. The experiment in a line: HTS Assay for Allosteric Agonists of the Human D1 Dopamine Receptor: Primary Screen for Antagonists (AID 488983).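 Further: calcium flux response to an EC80 dopamine challenge measured with no-wash dye; on the % scale 0 is the no-effect control and ±100 the full control effect; nearly all actives have a fitted effect of over 65% in size.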 The method, boiled down:
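Tetracycline-induced HEK293 T-REx cells expressing force-coupled D1 were plated overnight at 30 C, dye-loaded for calcium, and read kinetically. Compounds were pinned in, then an EC80 dopamine challenge followed after 180 s to reveal antagonism.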

A short description of test [4]: Validation screen for small molecules that induce genotoxicity in human embryonic kidney (HEK293T) cells expressing luciferase-tagged ELG1 (AID 493106). Further: 0% is about no effect. The method, boiled down: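 HEK293T cells expressing luciferase-tagged ELG1 were exposed to compound or DMSO vehicle for 16 hr at 37 °C, 5% CO2. Genotoxic stress raises ELG1 levels, so increased luciferase signal after ONE-Glo addition and 30 min at room temperature marks hits.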

For test [5], the target named is ATPase family AAA domain-containing protein 5 (Homo sapiens) (UniProt Q96QE3). Put plainly: Validation screen for small molecules that inhibit ELG1-dependent DNA repair in human embryonic kidney (HEK293T) cells expressing luciferase-tagged ELG1 (AID 493107). Further: nearly all actives have a fitted effect of over 70% in size. Further: potency means the concentration at half of the fitted maximal effect. The method, boiled down:
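HEK293T cells expressing luciferase-tagged ELG1 were co-treated with 5-fluorouridine and compound or DMSO for 16 hr at 37 °C, 5% CO2. Luciferase activity was then read with ONE-Glo after 30 min at room temperature; suppressed signal indicates blocked ELG1 function.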

A short description of test [6]: qHTS for Inhibitors of Cell Surface uPA Generation: Validation Assay (AID 493164).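 Further: RAW 264.7 macrophage cells exposed to compound for 18 h; 0% is about no effect.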 The method, boiled down:
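RAW 264.7, 4000 cells/well, o/n plating; cpd 7-pt 1:5 dilution 2.45 nM–38.3 uM final; 18 h, 37 C/5% CO2; ATP-Lite, 5 s luminescence exposure.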
(Quantitative high-throughput screening tests each substance at several concentrations.)

The target of test [7] is Peptidyl-prolyl cis-trans isomerase NIMA-interacting 1 (Homo sapiens) (UniProt Q13526). The experiment in a line: qHTS Validation Assay to Find Inhibitors of Pin1 (AID 504536; active means well fitted inhibition curve with a large enough effect in the polarisation, with a control signal flat, not every such curve was filed as active; the % refers to the polarisation;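 further: 0% = full Pin1 enzyme wells and -100% = no-enzyme wells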). The essentials:
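Fluorescence polarization competition: compounds (titration) displace HiFluor-488-labeled Pin1-1b peptide from Pin1 (0.3 uM final) in pH 7.5 HEPES buffer with DTT, 10 min at room temperature; %Activity normalized to no-enzyme wells, curves fitted.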

Test [8] deals with Phosphoglycerate kinase, glycosomal (Trypanosoma brucei brucei) (UniProt P07378). The experiment in a line: qHTS Validation Assay to Find Inhibitors of Phosphoglycerate Kinase (AID 504547).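 Further: control wells lack PGK and mark full inhibition.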 The method, boiled down: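 PGK activity was coupled to GAPDH (100nM final), which generates the unstable substrate 1,3-bisphosphoglycerate in-well. Reactions ran 60 minutes at room temperature in 100mM TEA pH 7.6, 5mM MgCl2, 0.01% Tween-20, then Kinase-Glo Plus luminescence was read.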
Phosphoglycerate kinase, glycosomal (Trypanosoma brucei brucei), sequence (P07378 whole entry, looked up): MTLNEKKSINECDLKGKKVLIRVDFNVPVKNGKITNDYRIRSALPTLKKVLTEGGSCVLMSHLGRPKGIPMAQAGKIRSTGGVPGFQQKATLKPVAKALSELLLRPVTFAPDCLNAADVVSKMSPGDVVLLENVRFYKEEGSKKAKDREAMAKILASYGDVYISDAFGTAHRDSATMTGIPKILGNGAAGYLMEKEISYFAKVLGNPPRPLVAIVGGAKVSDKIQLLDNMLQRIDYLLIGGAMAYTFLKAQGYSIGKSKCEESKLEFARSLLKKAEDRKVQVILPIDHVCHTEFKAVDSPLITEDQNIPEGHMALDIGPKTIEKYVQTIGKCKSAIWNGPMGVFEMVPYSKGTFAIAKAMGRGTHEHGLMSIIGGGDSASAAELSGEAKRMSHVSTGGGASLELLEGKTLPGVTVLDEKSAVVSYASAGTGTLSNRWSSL

The target in test [9] is phosphoglycerate mutase (Leishmania major) (UniProt Q4Q090). Put plainly: qHTS Validation Assay to Find Inhibitors of Phosphoglycerate Mutase (AID 504548). Further: potency means the concentration at half of the fitted maximal effect. The settings on record: Potency: inhibition qHTS. The method, boiled down: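 Luminescent end-point read-out via Kinase-GloPlus after a 10-minute development. Reaction: 1.25nM Leishmania major PGAM with substrate and compound, 45 minutes at room temperature in TEA buffer (pH 7.6) with MgCl2 and Tween-20.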
phosphoglycerate mutase (Leishmania major), sequence (Q4Q090 1-553): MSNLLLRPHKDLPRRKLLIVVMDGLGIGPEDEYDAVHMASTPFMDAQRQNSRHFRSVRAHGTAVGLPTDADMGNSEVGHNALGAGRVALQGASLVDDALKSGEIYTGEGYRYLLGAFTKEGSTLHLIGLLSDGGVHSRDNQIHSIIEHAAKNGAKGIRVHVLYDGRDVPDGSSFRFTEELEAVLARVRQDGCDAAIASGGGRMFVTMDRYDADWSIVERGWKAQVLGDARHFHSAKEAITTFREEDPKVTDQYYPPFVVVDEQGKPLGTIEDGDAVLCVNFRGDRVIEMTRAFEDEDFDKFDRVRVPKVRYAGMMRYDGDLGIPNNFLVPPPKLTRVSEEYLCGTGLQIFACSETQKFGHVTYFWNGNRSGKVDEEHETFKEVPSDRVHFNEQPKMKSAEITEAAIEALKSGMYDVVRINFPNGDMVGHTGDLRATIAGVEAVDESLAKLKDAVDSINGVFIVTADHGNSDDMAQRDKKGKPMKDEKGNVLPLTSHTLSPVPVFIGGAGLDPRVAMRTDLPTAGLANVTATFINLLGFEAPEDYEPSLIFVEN

Test [10] is described as follows: qHTS for Inhibitors of ATXN expression: Validation of Cytotoxic Assay (AID 588349). Further: potency means the concentration at half of the fitted maximal effect. The method, boiled down:
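HEK293 cells were dosed with titrated compounds for 72 hr at 37 degrees C. Viability was read by CellTiter Glo luminescence, with intracellular ATP as the marker of cell survival.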

Test [11] can be described thus: qHTS for Inhibitors of ATXN expression: Validation (AID 588378). Further: series mostly up to about 57 µM; on the % scale 0 is the no-effect control and ±100 the full control effect; nearly all actives have a fitted effect of over 75% in size. The method, boiled down:
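Compounds were pinned onto attached HEK293 cells carrying an ATXN2-firefly luciferase construct and incubated 24 hrs at 37 degrees C. Each well then received a fluorescent viability reagent followed by luciferase substrate for end-point luminescence.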

Test [12] can be described thus: Nrf2 qHTS screen for inhibitors: Validation (AID 493153; active means well fitted inhibition curve with a large enough effect in the main read-out, with a control signal flat, not every such curve was filed as active). The following applies: Potency: luciferase luminescence; viability change: measured here: cytotoxicity max response. The method, boiled down:
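A549 cells carrying an ARE-driven firefly luciferase reporter, in 5% FBS OPTI-MEM, were treated with compounds in concentration-response for 18-24 h at 37°C. Viability was read by CellTiter-Fluor fluorescence, then Nrf2 activity by luciferase luminescence.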

The target of test [13] is Galactokinase (Homo sapiens) (UniProt P51570). The experiment in a line: qHTS Validation Assay for Inhibitors of Human Galactokinase (GALK) (AID 493189). Further: 0% is about no effect. The essentials: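 5 nM GALK / 100 uM galactose / 35 uM ATP, 20 mM HEPES pH8.0, 5 mM MgCl2, 60 mM NaCl, 1 mM DTT, 0.01% BSA (final). RT 1 h; Kinase-Glo Plus luminescence.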
Galactokinase (Homo sapiens), sequence (P51570 whole entry, looked up): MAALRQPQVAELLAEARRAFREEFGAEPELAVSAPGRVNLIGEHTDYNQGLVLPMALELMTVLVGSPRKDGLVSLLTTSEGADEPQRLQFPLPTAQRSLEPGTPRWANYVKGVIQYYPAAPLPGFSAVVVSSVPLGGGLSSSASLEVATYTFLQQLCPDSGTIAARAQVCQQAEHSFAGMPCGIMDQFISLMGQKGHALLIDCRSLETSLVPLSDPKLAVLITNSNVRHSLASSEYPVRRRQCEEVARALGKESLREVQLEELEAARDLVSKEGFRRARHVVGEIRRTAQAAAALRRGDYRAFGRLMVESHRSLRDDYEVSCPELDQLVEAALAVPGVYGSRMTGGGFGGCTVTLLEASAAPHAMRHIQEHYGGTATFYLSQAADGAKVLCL
Test [14] can be described thus: Validation screen for small molecules that induce DNA re-replication in SW480 colon adenocarcinoma cells (AID 504364). Further: 0% is about no effect. The essentials: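 SW480 cells seeded at 250 per well were exposed to compound or DMSO for 48 hr at 37 C, 5% CO2, then stained with Hoechst for 40 min. DNA content per nucleus was imaged (405 nm ex, 500-530 nm em).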
Test [15] addresses Ubiquitin carboxyl-terminal hydrolase 1 (Homo sapiens) (UniProt O94782). Put plainly: Inhibitors of USP1/UAF1: Pilot qHTS (AID 504865). Further: nearly all actives have a fitted effect of over 35% in size. Further: potency means the concentration at half of the fitted maximal effect. The essentials: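 In 50mM HEPES pH 7.8 containing 0.5mM EDTA, 1mM TCEP, 0.1 mg/ml BSA and 0.01% Tween-20, 1nM USP1/UAF1 is exposed to compound for 15 min, then Ub-Rho (150nM final) is added and fluorescence is read over time.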

Records with an inconclusive call do not appear. Active and inactive are the calls of the source. Unless noted, the call rests on the fitted dose curve; in most records, active means well fitted curve in the direction sought with a large enough effect; inconclusive means small, poorly fitted or top-dose-only effect, or another doubt; inactive means no such curve, though single readings can be large; an effect the other way counts as inactive or inconclusive.

Peptidyl-prolyl cis-trans isomerase NIMA-interacting 1 (Homo sapiens), sequence (Q13526 whole entry, looked up): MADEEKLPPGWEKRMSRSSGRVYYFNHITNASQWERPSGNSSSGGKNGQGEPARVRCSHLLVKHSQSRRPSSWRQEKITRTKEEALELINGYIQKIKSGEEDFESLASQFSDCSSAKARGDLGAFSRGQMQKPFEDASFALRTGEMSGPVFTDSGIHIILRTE
ATPase family AAA domain-containing protein 5 (Homo sapiens), sequence (Q96QE3 whole entry, looked up, the tested form may be a part): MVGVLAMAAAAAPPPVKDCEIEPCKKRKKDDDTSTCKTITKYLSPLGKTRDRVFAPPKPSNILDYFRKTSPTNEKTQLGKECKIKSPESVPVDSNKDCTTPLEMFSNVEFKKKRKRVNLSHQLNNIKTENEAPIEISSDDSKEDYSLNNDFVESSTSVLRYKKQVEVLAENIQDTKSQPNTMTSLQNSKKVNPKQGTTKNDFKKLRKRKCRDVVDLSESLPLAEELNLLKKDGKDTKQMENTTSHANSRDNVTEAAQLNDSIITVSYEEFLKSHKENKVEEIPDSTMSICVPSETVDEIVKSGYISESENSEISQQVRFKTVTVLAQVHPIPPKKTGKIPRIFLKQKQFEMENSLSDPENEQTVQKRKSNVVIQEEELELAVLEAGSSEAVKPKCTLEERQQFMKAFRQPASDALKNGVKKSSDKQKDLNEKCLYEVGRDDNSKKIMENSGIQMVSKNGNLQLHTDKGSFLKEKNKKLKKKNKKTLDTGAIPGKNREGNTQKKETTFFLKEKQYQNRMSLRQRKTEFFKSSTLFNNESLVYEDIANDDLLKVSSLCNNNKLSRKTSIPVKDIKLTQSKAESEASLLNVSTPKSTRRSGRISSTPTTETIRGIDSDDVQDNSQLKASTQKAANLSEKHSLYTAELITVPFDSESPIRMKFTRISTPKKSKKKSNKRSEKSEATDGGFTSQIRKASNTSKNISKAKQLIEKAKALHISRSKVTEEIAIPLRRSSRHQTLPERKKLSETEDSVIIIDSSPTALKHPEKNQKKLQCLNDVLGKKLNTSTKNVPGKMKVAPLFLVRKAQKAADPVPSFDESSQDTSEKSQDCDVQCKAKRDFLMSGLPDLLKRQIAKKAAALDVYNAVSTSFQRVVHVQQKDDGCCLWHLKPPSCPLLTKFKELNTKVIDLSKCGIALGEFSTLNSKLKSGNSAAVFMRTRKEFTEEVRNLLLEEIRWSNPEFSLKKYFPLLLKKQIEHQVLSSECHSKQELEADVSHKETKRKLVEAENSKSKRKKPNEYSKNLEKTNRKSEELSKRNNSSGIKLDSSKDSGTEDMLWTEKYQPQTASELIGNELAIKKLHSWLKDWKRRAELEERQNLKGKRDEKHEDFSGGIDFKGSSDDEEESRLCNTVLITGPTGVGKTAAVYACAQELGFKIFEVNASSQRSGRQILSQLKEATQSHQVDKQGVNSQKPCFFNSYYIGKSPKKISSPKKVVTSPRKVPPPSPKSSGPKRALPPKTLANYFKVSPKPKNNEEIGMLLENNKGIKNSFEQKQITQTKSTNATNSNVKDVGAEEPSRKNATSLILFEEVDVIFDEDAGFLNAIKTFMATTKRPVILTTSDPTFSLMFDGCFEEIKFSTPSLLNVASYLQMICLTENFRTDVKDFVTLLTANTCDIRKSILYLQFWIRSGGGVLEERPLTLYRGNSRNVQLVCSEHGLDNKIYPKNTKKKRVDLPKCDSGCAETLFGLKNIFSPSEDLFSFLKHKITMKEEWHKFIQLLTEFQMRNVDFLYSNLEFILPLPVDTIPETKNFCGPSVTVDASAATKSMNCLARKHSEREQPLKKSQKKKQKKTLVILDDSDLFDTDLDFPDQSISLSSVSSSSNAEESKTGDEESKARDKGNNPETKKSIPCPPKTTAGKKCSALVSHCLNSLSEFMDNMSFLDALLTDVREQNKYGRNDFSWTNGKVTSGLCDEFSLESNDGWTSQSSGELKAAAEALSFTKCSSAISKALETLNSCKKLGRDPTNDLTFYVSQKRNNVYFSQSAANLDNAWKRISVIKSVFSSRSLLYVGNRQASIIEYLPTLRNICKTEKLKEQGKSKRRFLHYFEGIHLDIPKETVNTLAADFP
Ubiquitin carboxyl-terminal hydrolase 1 (Homo sapiens), sequence (O94782 whole entry, looked up): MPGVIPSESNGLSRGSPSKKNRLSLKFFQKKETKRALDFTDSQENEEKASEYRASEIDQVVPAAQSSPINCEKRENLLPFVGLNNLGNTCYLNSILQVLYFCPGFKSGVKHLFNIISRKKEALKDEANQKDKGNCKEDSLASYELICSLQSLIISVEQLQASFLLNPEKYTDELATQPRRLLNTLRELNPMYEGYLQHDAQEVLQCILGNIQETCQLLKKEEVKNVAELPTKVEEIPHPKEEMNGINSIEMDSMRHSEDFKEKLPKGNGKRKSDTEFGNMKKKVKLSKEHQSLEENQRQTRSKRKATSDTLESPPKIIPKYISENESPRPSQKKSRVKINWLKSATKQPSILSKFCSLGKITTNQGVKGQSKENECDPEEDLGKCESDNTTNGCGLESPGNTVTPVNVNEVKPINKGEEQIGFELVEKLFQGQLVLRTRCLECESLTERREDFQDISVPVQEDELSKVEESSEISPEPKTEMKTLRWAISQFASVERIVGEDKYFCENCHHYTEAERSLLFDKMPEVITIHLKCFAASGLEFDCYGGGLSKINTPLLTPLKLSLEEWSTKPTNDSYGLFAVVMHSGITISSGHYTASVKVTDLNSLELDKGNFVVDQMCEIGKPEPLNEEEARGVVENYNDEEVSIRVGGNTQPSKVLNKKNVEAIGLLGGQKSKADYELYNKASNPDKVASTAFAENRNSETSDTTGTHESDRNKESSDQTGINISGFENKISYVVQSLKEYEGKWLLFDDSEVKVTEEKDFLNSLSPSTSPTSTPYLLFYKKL
D(1A) dopamine receptor (Homo sapiens), sequence (P21728 whole entry, looked up): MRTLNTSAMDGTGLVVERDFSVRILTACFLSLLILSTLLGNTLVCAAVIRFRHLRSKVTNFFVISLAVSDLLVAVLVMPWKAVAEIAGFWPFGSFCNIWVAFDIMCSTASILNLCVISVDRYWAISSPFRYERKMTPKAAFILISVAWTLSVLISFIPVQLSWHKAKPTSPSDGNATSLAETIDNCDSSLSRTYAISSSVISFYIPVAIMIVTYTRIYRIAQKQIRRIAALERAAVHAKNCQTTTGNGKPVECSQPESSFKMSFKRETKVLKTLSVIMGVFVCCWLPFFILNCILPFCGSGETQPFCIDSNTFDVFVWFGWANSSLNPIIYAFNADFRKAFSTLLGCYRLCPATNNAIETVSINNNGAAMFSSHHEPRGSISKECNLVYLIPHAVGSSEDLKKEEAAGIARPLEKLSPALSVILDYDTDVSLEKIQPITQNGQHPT

On to `N#Cc1cc([N+](=O)[O-])c2sc(C(N)=O)[n+]([O-])c2c1`, for which the Potency result in test [1], in test [2], in test [3], in [4], in test [7] and in test [8] was “inactive” in each case. The Potency entry in test [9], in test [10] and in test [11] was “inactive” each time. Also, the Potency in test [5] was 16.4 µM (active). Moreover, the result in test [6] was inactive.
As to `CSC(=N)N`, the Potency entry in test [1], in test [3], in test [4], in test [5], in test [12] and in test [13] was “inactive” throughout. The Potency entry in [14], in test [7], in test [9], in test [15], in test [10] and in [11] was “inactive” in each case. In addition, in test [12], the viability change was -21.7%. In addition, in test [6], the outcome was inactive.
Regarding `CC(=O)SC1CC2=CC(=O)CC[C@]2(C)C2CC[C@@]3(C)C(CC[C@@]34CCC(=O)O4)C12` (stereo not given in full), the Potency result in test [1], in test [3], in test [4], in test [12], in test [7] and in test [8] was “inactive” throughout. In addition, the Potency result in [9], in test [15] and in test [10] was “inactive” each time. The Potency in [5] was 7.3 µM (active). Moreover, the viability change in [12] was -9.73%. Also, the compound was classed as inactive in test [6].
For the compound `COc1ccc(CCn2nnnc2C2(c3ccc(C)cc3)CC2)cc1`, the Potency entry in test [1], in test [3], in test [4], in test [5], in test [12] and in test [7] was “inactive” throughout. Besides, the Potency entry in test [8], in test [9], in [10] and in test [11] was “inactive” each time. Besides, the viability change in [12] worked out at 2.86%. In addition, the result in test [6] was inactive.
With `CC[n+]1c(/C=C/C=C2/N(C)c3ccccc3C2(C)C)sc2ccccc21`, the Potency is 11.2 µM (active) in test [1]; 2.31 µM (active) in test [5]; 19 µM (active) in test [9]; 31.6 µM (active) in [15]; 3.16 µM (active) in [10]. Moreover, the Potency result in test [2], in test [3] and in test [4] was “inactive” throughout. In addition, the compound was classed as inactive in [6].
Consider `NC[C@@H]1O[C@H](c2ccccc2)Cc2c1ccc(O)c2O`, for which the Potency result in test [1], in [2], in test [5], in test [12], in test [7] and in test [9] was “inactive” throughout. The Potency entry in [15], in test [10] and in test [11] was “inactive” throughout. For the same compound, the viability change in test [12] is -1.5%. In [6], the result was inactive.
As for `Oc1ccc(/C=C/c2ccc(/C=C/c3ccc(O)cc3)c(Br)c2)cc1`, the Potency result in test [1], in test [2], in test [3], in test [4], in test [5] and in [12] was “inactive” each time. For the same compound, the Potency result in test [7], in test [9] and in test [15] was “inactive” throughout. Besides, in test [12], the viability change came to 2.12%. Further, in test [6], the result was inactive.
